From PubChem BioAssay (NCATS)
Results filed as inconclusive are left out. Active and inactive are the calls of the source. The call rests on the fitted dose curve; in most records, active means well fitted cell-killing curve with a large enough effect; inconclusive means small, poorly fitted or top-dose-only effect, or effect the other way; inactive means flat fitted curve, though single readings scatter.

Tests used:
Assay in all cases: Primary qHTS to identify gynecologic anti-cancer compounds using libraries of approved drugs and bioactive compounds (AID 1345084); further: nearly all actives have a fitted effect of over 55% in size
C33A = conditions: Gynecologic cancer cell panel viability, ATPlite luminescence, 48 h; series mostly up to 57.5 µM
Procedure, shortened: (§1)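 Five-concentration response, 48 h; readout is ATP-driven luciferase luminescence.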

CASKI = conditions: Gynecologic cancer cell panel viability, ATPlite luminescence, 48 h; series mostly up to 57.5 µM
Procedure, shortened: as §1

Es-2 = conditions: Gynecologic cancer cell panel viability, ATPlite luminescence, 48 h; series mostly up to 57.5 µM
Procedure, shortened: as §1

HeLa = conditions: Gynecologic cancer cell panel viability, ATPlite luminescence, 48 h; series mostly up to 57.5 µM
Procedure, shortened: as §1

Hek293T = conditions: Gynecologic cancer cell panel viability, ATPlite luminescence, 48 h, control line for the selectivity index; series mostly up to 57.5 µM
Procedure, shortened: as §1

JEG-3 = conditions: Gynecologic cancer cell panel viability, ATPlite luminescence, 48 h; series mostly up to 57.5 µM
Procedure, shortened: as §1

OV90 = conditions: Gynecologic cancer cell panel viability, ATPlite luminescence, 48 h; series mostly up to 57.5 µM
Procedure, shortened: as §1

PA-1 = conditions: Gynecologic cancer cell panel viability, ATPlite luminescence, 48 h; series mostly up to 57.5 µM
Procedure, shortened: as §1

SKOV3 = conditions: Gynecologic cancer cell panel viability, ATPlite luminescence, 48 h; series mostly up to 57.5 µM
Procedure, shortened: as §1

Tov-21-G = conditions: Gynecologic cancer cell panel viability, ATPlite luminescence, 48 h; series mostly up to 57.5 µM
Procedure, shortened: as §1

Tov112D = conditions: Gynecologic cancer cell panel viability, ATPlite luminescence, 48 h; series mostly up to 57.5 µM
Procedure, shortened: as §1
On the % scale 0 is the no-effect control and ±100 the full control effect.

Cc1cccc(Oc2cnc(=O)[nH]c2)c1
inactive: Potency (C33A) | Potency (CASKI) | Potency (Es-2) | Potency (HeLa) | Potency (Hek293T) | Potency (JEG-3) | Potency (OV90) | Potency (PA-1) | Potency (SKOV3) | Potency (Tov-21-G) | Potency (Tov112D)

CC(=O)OC/C=C(\C)C(CC1C(C)=C(OC(C)=O)C(=O)C2C(C)(C)C(O)CCC12C)OC(C)=O (centres undefined)
inactive: Potency (C33A) | Potency (CASKI) | Potency (Es-2) | Potency (HeLa) | Potency (Hek293T) | Potency (JEG-3) | Potency (OV90) | Potency (PA-1) | Potency (SKOV3) | Potency (Tov-21-G) | Potency (Tov112D)

CC1(C)CC[C@]2(C(=O)O[C@@H]3O[C@H](CO)[C@@H](O)[C@H](O)[C@H]3O)CC[C@]3(C)C(=CCC4[C@@]5(C)CC[C@H](O[C@@H]6O[C@H](C(=O)O)[C@@H](O)[C@H](O)[C@H]6O)[C@@](C)(CO)C5CC[C@]43C)C2C1 (some centres undefined)
inactive: activity change, negative = cytotoxicity (C33A) 9.39% [at 11.6 µM] | activity change, negative = cytotoxicity (CASKI) 1.03% [at 11.6 µM] | activity change, negative = cytotoxicity (Es-2) 1.13% [at 11.6 µM] | activity change, negative = cytotoxicity (HeLa) -10.8% [at 11.6 µM] | activity change, negative = cytotoxicity (Hek293T) 5.9% [at 11.6 µM] | activity change, negative = cytotoxicity (JEG-3) -2.45% [at 11.6 µM] | activity change, negative = cytotoxicity (OV90) 8.98% [at 11.6 µM] | activity change, negative = cytotoxicity (PA-1) 2.88% [at 11.6 µM] | activity change, negative = cytotoxicity (SKOV3) 0% [at 11.6 µM] | activity change, negative = cytotoxicity (Tov-21-G) 2.2% [at 11.6 µM] | activity change, negative = cytotoxicity (Tov112D) 2.24% [at 11.6 µM]

Cc1ccc(C)c(OCCn2cc(C(=O)O)c3ccccc32)c1
inactive: Potency (C33A) | Potency (CASKI) | Potency (Es-2) | Potency (HeLa) | Potency (Hek293T) | Potency (JEG-3) | Potency (OV90) | Potency (PA-1) | Potency (SKOV3) | Potency (Tov-21-G) | Potency (Tov112D)

C[C@@H]1[C@H]2[C@H](O[C@@H]3O[C@H](CO)[C@@H](O)[C@H](O)[C@H]3O)OC=C(C(=O)O)[C@H]2C[C@@H]1O
inactive: Potency (C33A) | Potency (CASKI) | Potency (Es-2) | Potency (HeLa) | Potency (Hek293T) | Potency (JEG-3) | Potency (OV90) | Potency (PA-1) | Potency (SKOV3) | Potency (Tov-21-G) | Potency (Tov112D)

C=C1CCC[C@]2(C)CC[C@@H](C(=C)C(=O)O)[C@H](O)[C@@H]12
inactive: Potency (C33A) | Potency (CASKI) | Potency (Es-2) | Potency (HeLa) | Potency (Hek293T) | Potency (JEG-3) | Potency (OV90) | Potency (PA-1) | Potency (SKOV3) | Potency (Tov-21-G) | Potency (Tov112D)

COC(=O)C[C@H]1[C@]2(C)C3=C(C)[C@H](c4ccoc4)C[C@H]3O[C@@H]2[C@H](OC(C)=O)C2[C@](C)(C(=O)OC)C=CC(=O)[C@@]21C (some centres undefined)
inactive: Potency (C33A) | Potency (CASKI) | Potency (Es-2) | Potency (HeLa) | Potency (Hek293T) | Potency (JEG-3) | Potency (OV90) | Potency (PA-1) | Potency (SKOV3) | Potency (Tov-21-G) | Potency (Tov112D)

CC/C=C\C/C=C\C/C=C\CCCCCCCC(=O)OCC(O)COC1OC(CO)C(O)C(O)C1O (centres undefined)
inactive: Potency (C33A) | Potency (CASKI) | Potency (Es-2) | Potency (HeLa) | Potency (Hek293T) | Potency (JEG-3) | Potency (OV90) | Potency (PA-1) | Potency (SKOV3) | Potency (Tov-21-G) | Potency (Tov112D)

CC1(C)[C@@H](O)CC[C@]2(C)[C@H]3CC=C4[C@@H]5C[C@](C)(C(=O)O)CC[C@]5(C)CC[C@@]4(C)[C@]3(C)CC[C@@H]12
inactive: Potency (C33A) | Potency (CASKI) | Potency (Es-2) | Potency (HeLa) | Potency (Hek293T) | Potency (JEG-3) | Potency (OV90) | Potency (PA-1) | Potency (SKOV3) | Potency (Tov-21-G) | Potency (Tov112D)

Cc1csc(NC(=O)c2ccc(COc3cccc(Cl)c3)o2)n1
inactive: Potency (C33A) | Potency (CASKI) | Potency (Es-2) | Potency (HeLa) | Potency (Hek293T) | Potency (JEG-3) | Potency (OV90) | Potency (PA-1) | Potency (SKOV3) | Potency (Tov-21-G) | Potency (Tov112D)

CC(O)(CC(=O)O)CC(=O)OCc1ccc(O[C@@H]2O[C@H](CO)[C@@H](O)[C@H](O)[C@H]2O)cc1 (some centres undefined)
inactive: Potency (C33A) | Potency (CASKI) | Potency (Es-2) | Potency (HeLa) | Potency (Hek293T) | Potency (JEG-3) | Potency (OV90) | Potency (PA-1) | Potency (SKOV3) | Potency (Tov-21-G) | Potency (Tov112D)

CC1C(=O)OCC2=CCN3CCC(OC(=O)C(C)(O)C1(C)O)C23 (centres undefined)
inactive: Potency (C33A) | Potency (CASKI) | Potency (Es-2) | Potency (HeLa) | Potency (Hek293T) | Potency (JEG-3) | Potency (OV90) | Potency (PA-1) | Potency (SKOV3) | Potency (Tov-21-G) | Potency (Tov112D)

Cc1cccc(-c2[nH]c(Cc3cccc(C(N)=O)c3)nc2-c2ccc3nccnc3c2)n1
inactive: Potency (C33A) | Potency (CASKI) | Potency (Es-2) | Potency (HeLa) | Potency (Hek293T) | Potency (JEG-3) | Potency (OV90) | Potency (PA-1) | Potency (SKOV3) | Potency (Tov-21-G) | Potency (Tov112D)

C=C1CCC2C(C)(C(=O)O)CCCC2(C)C1CCC(C)CC(=O)O (centres undefined)
inactive: Potency (C33A) | Potency (CASKI) | Potency (Es-2) | Potency (HeLa) | Potency (Hek293T) | Potency (JEG-3) | Potency (OV90) | Potency (PA-1) | Potency (SKOV3) | Potency (Tov-21-G) | Potency (Tov112D)
